Bioassay records deposited in PubChem BioAssay by National Center for Advancing Translational Sciences (NCATS).
Giardia killer: Small Molecules that selectively kill Giardia lamblia: qHTS. activity change, % at 7.66 µM, hits read low. Giardia lamblia trophozoite viability. 0.15% of 340,000 active. AID 540267, 2011; in the data active = activity change below about -80%; inconclusive = between about -30% and that limit;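 note: parasites exposed to compound for two days anaerobically before the ATP read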
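Giardia trophozoites, 100 cells per well, were exposed to compounds for 48 hrs at 37 deg C under anaerobic conditions; viability was then read as ATP content by bioluminescence after 15-30 min at room temperature.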
Gal4-VP16 FLuc: VP16 counterscreen qHTS for inhibitors of ROR gamma transcriptional activity | AID 2546, 2010 | 3.5% of 310,000 active | Potency, µM (top dose mostly 53.6 µM), actives largely listed as inhibitors | Drosophila S2 Gal4-VP16 UAS-luciferase, luminescence, 20 h;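 note: Gal4-VP16 expression switched on by copper sulfate through the metallothionein promoter; nearly all actives have a fitted effect of over 50% in size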
RORg inh: qHTS for inhibitors of ROR gamma transcriptional activity. Nuclear receptor ROR-gamma (Mus musculus), P51450. Drosophila S2 Gal4-RORgamma UAS-luciferase reporter, 20 h. Potency, µM (top dose mostly 53.6 µM), most hits filed as inhibitors. 5.4% of 310,000 active. AID 2551, 2010; note: nearly all actives have a fitted effect of over 60% in size
Target sequence (P51450 whole entry, looked up, the tested form may be a part): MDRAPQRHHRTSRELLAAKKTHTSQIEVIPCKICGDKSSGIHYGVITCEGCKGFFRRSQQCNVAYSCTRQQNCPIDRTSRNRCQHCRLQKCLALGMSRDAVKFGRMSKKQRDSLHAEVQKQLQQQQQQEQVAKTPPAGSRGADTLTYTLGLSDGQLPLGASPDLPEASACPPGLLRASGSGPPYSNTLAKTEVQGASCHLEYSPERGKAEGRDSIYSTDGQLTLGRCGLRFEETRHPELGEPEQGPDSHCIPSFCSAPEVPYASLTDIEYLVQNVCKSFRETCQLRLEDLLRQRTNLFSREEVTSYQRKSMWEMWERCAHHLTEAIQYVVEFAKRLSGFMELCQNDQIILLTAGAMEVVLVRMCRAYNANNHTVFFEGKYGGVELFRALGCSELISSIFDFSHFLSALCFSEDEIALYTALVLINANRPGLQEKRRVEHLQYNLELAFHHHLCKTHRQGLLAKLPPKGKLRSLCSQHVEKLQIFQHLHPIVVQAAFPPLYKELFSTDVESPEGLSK
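Stable Schneider cell line, Gal4 DNA-binding domain fused to ROR gamma, UAS-luciferase. Cmpd 1 hr RT → CuSO4 700 uM final → 20 hr RT → luciferase reagent 10 min → luminescence.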
Integrin act MD: qHTS for Activators of Integrin-Mediated Alleviation for Muscular Dystrophy. Potency, µM (top dose mostly 38.3 µM), most hits filed as activators. 0.064% of 350,000 active. alpha7betagal myoblasts, beta-gal FDG fluorescence, 48 h; note: nearly all actives have a fitted effect of over 60% in size
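alpha7betagal+/- myoblasts (passage 13, 250/well) treated 48 h at 37C with compounds at 1:260 dilution of DMSO stock. Lysed, then beta-galactosidase activity read as FDG fluorescence (ex 480/em 540) after 30 min, with pre-read for autofluorescence.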
ERG Ets-DNA blk: qHTS for Small Molecule Inhibitors of the ERG Ets/DNA interaction | Transcriptional regulator ERG (Homo sapiens), P11308 | fluorescence polarization, His-ERG Ets domain / labelled DNA | Potency, µM (series often up to 76.9 µM), usual class: inhibitors | 0.028% of 370,000 active | AID 624246, 2012; active = well fitted inhibition curve with a large enough effect in the polarisation, with a control signal flat; inconclusive = small, poorly fitted or top-dose-only effect, or effect the other way, or a change in a side signal; inactive = no such curve, though single readings can be large or run the other way; the % refers to the polarisation;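 note: polarization taken with two DNA probes labelled with fluorescein and Texas red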
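His-tagged ERG Ets domain (1 uM in the protein solution; 300mM KCl, 50mM Tris-HCl, 1mM EDTA, 1mM DTT, pH 7.5) received compound, then a probe mix of 5 nM fluorescein-DNA and 100nM Texas-615-DNA. Fluorescence polarization was read for both dyes.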
Hits are given with their value; – = inactive; ? = inconclusive; · = no result shown; [ ] = another dose, or the depositor's remark. This is one part of a sample in which hits are shown more often than they occur. Unless noted, calls come from the whole dose curve; as a rule, active = well fitted curve in the direction sought with a large enough effect; inconclusive = small, poorly fitted or top-dose-only effect, or another doubt; inactive = no such curve, though single readings can be large; an effect the other way counts as inactive or inconclusive.

SMILES | Giardia killer | Gal4-VP16 FLuc | RORg inh | Integrin act MD | ERG Ets-DNA blk
S=C(NCCSCc1ccccc1Cl)Nc1ccccc1 | – | 4µM | 2.8µM | – | –
CC(=O)c1ccc(NC(=O)c2sc(-n3nc(C)c(Cc4ccccc4)c3C)nc2C)cc1 | · | · | · | · | –
O=C(NCc1ccccc1)c1ccco1 | – | – | – | – | –
Cc1cccc(Nc2nc(-c3ccc(O)c(O)c3)cs2)n1 | – | 5.62µM | 4.47µM | – | –
COC(=O)NC(c1ccccc1)[C@@]1(C(=O)OC)CCCC1=O (stereo partly drawn) | · | –[10 µM] | –[10 µM] | · | ·
CC1(C)CC(=O)C=C(NC2=CC3OC(c4ccccc4)OCC3OC2=O)C1 (stereo not drawn) | – | 11µM | ? | – | ·
CC[C@H](C(=O)[C@H](C)[C@H](O)[C@H](C)CCc1ccc(C)c(O)c1C(=O)O)[C@H]1O[C@](CC)([C@@H]2CC[C@@](O)(CC)[C@H](C)O2)C[C@H]1C | · | 6.31µM | ? | · | ·
CCn1nnc(NC(=O)C(c2ccccc2)c2ccccc2)n1 | – | – | – | – | –
Cc1ccc(NC(=O)/C=C/c2ccccc2)c(Br)c1 | · | · | · | · | –
Oc1ccc(Cl)cc1C1=NNC(c2cc(Br)cc3c2OCOC3)C1 (stereo not drawn) | – | ? | 7.9µM | – | –
C=CCNC(=S)N(Cc1ccccc1)Cc1ccc(F)cc1 | – | – | 17.8µM | – | –
Cn1c(=O)c([N+](=O)[O-])c(NCCCn2ccnc2)c2ccccc21 | – | – | – | – | –
CN1/C(=C\C(=S)NC(=O)c2ccc([N+](=O)[O-])cc2)C(C)(C)c2ccccc21 | – | 4µM | 3.5µM | – | –
CCOc1ccc(NC(=O)N2CCN(C(=O)c3ccco3)CC2)cc1 | – | – | – | – | –
S=C(Nc1cc(Cl)cc(Cl)c1)N1CCN(c2ccccn2)CC1 | – | – | 11.2µM | – | –
O=C(CN1C(=O)c2ccccc2S1(=O)=O)c1ccccc1 | – | 14.1µM | 8.91µM | – | –
Cc1ccccc1-n1c(=O)n(Cc2ccccc2)c(=O)c2[nH]cnc21 | – | – | 0.282µM | – | –
NC(=S)N/N=C1\CCOc2ccc(F)cc21 | – | 22µM | 5µM | – | –
Cc1nc(Cc2nnc(SC(C)C(=O)Nc3cccc(C#N)c3)o2)cs1 (stereo not drawn) | – | · | · | – | –
CCCCn1c(NC(=O)c2ccccc2)nc2ccccc21 | – | 2.24µM | 1.12µM | – | ·
Cc1ccc(Cn2ccn(Cc3ccccc3F)c(=O)c2=O)cc1 | · | · | · | · | –
Cc1ccc(SCC(CC(C)C)N2CCN(C)CCC2=O)cc1 (stereo not drawn) | – | – | – | · | ·
CCOC(=O)c1ccc(NC(=O)c2c(NC(=O)CCC(=O)O)sc3c2CCCCC3)cc1 | ? | – | 10µM | ? | –
O=C(Cc1ccc(Cl)cc1)Oc1cccc2cccnc12 | – | 4µM | 1.4µM | – | –
O=C1C(=O)C(c2ccc(O)cc2O)Oc2cc(O)cc(O)c21 (stereo not drawn) | – | · | · | · | ·
SMILES | Giardia killer | Gal4-VP16 FLuc | RORg inh | Integrin act MD | ERG Ets-DNA blk
COc1ccc(Cl)cc1NC(=S)N(CCCN1CCOCC1)Cc1cn(C)c2ccccc12 | – | ? | 13µM | – | –
COc1ccc2c(c1)OC1=C(C(=O)CCC1)C2C1=C(O)CCCC1=O (stereo not drawn) | – | – | 11µM | – | –
CCCCOCC(O)CCc1n[nH]c(=S)n1-c1ccccc1 (stereo not drawn) | – | – | – | – | –
Oc1c(Cl)cc(Cl)cc1C1=NNC(c2ccc(Cl)cc2)C1 (stereo not drawn) | – | – | 8.9µM | – | –
O=C(Nc1nc(-c2ccccn2)cs1)C1CC(=O)N(c2ccc3c(c2)OCCO3)C1 (stereo not drawn) | – | ? | 10µM | – | –
CCc1ccc2c(c1)C1(NN=C(c3cccc4ccccc34)S1)C(=O)N2 (stereo not drawn) | · | 2.8µM | 2.8µM | · | ·
O=C(N/N=C/c1ccc(O)c(O)c1)NC12CC3CC(CC(C3)C1)C2 | – | – | – | – | –
COC(=O)CN1C(=O)[C@@H]2[C@H](C1=O)[C@@H]1CC(C(=O)OC)=C[C@@H](C(=O)OC)C3C1=C(C(=O)[C@]3(C)NC(=O)c1ccccc1)[C@@H]2C (stereo partly drawn) | – | – | – | · | ·
Cn1cccc1/C=N/NC(=O)c1sc2ccccc2c1Cl | – | 3.16µM | 0.447µM | – | –
Cc1cc(C(=O)COC(=O)c2ccccc2O)c(C)n1CC1CCCO1 (stereo not drawn) | – | · | · | – | –
Cc1cc(C(=O)COc2cccnc2[N+](=O)[O-])c(C)n1Cc1cccs1 | -94 | – | – | – | –
O=c1oc2c(-c3cccc(F)c3)cc(O)cc2s1 | – | ? | – | 4µM | –
Cc1ccc(-c2nnc(N3CCCCC3)c3ccccc23)cc1S(=O)(=O)N1CCN(C)CC1 | – | ? | – | – | –
O=C(Nc1nccs1)c1ccc(Br)cc1 | – | ? | 8.9µM | – | –
CC(c1ccccc1F)n1cc(C(=O)NCc2ccncc2)nn1 (stereo not drawn) | – | – | 2.82µM | – | –
Fc1cc(Br)ccc1COc1ccc(-c2nnco2)cc1 | – | – | ? | – | –
CCOC(=O)c1cc(-c2ccc(C)cc2)n(CC(=O)Nc2ccc(OC)c(Cl)c2)c1C | · | · | · | · | –
CN(C)C(=O)C(=O)c1cccn1-c1cccc(Cl)c1C#N | – | – | – | – | –
Cc1ccc(S(=O)(=O)Nc2ccc(O)c(Sc3ncn[nH]3)c2)cc1 | – | – | – | – | –
Cc1cc(C)nc(NC(=S)NC(=O)c2ccccc2)n1 | – | ? | ? | – | –
CC(C)CC(=O)N/C(N)=N/c1nc2ccccc2o1 | – | – | 10µM | – | –
O=C(NCc1ccccc1Cl)[C@@H]1CCCN1S(=O)(=O)c1ccc(Cl)cc1 | – | · | · | – | –
O=C(COc1ccc(Cl)cc1Cl)NC(=S)Nc1ccc(CN2CCOCC2)cc1 | – | ? | 16µM | – | –
CNC(=O)c1cc2c(=O)n3cc(C)ccc3nc2n(Cc2ccco2)c1=N | · | ? | 11µM | · | ·
COc1cccc(S(=O)(=O)N(C)C[C@H]2OCc3cnnn3CCCC(=O)N([C@H](C)CO)C[C@@H]2C)c1 | · | · | · | – | ·
COc1ccc(C(=O)Nc2ccc(C(=O)Nc3nccs3)cc2)cc1[N+](=O)[O-] | – | – | – | – | –
CC(C)(C)OC(=O)NCc1ccc(CNC(=O)c2nc[nH]c2C(=O)NCc2ccccc2)cc1 | – | · | · | – | –
CC(=O)Nc1cccc(C2=CC(c3ccco3)n3ncnc3N2)c1 (stereo not drawn) | · | – | 6.31µM | · | ·
CC1=C/C(=N\OS(=O)(=O)c2ccccc2)C(C(C)C)=CC1=O | – | 0.79µM | 2.8µM | – | –
